Bioassay records deposited in PubChem by National Center for Advancing Translational Sciences (NCATS).
HT1080 IDH1KD tx = qHTS for induction of synthetic lethality in tumor cells producing 2HG: qHTS for the HT-1080-IDH1KD cell line. HT-1080 IDH1 knockdown viability, ATP luminescence, 48 h. hit rate 2% among 360,000. Potency, µM (top dose mostly 46.1 µM), inactives show top-dose activity, negative = toxicity, hits mostly cytotoxic. AID 686971, 2013;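 note: 0% = DMSO wells and -100% = cell-free medium wells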
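IDH1KD HT-1080 cells, 750/well, RPMI + 5% FBS; compound pinned after 2 h settling; 48 h, 37 °C; CellTiter-Glo luminescence; % activity normalised to DMSO and no-cell wells; curves fitted, classed by r2 and efficacy.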
DT40 TDP1 CPT = qHTS for Inhibitors of human tyrosyl-DNA phosphodiesterase 1 (TDP1): qHTS in cells in presence of CPT; chicken DT40 Tdp1-/-;hTDP1 cells + 20 nM CPT, ATP luminescence, 48 h; hit rate 12% among 420,000; Potency, µM (highest dose often 46.2 µM), for the others: at the top dose activity change, negative = growth inhibition, usual class: inhibitors; AID 686979, 2013; note: nearly all actives have a fitted effect of over 55% in size
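Chicken DT40 Tdp1-/- cells complemented with human TDP1, 400 cells/well, exposed to compounds plus 20 nM camptothecin for at least 48 h at 37 C; viability read as ATP content by CellTiter-Glo luminescence.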
HT1080-NT tox = qHTS for induction of synthetic lethality in tumor cells producing 2HG: qHTS for the HT-1080-NT fibrosarcoma cell line; HT-1080-NT fibrosarcoma viability, CellTiter-Glo ATP luminescence, 48 h; Potency, µM (titrated, usually from 46.1 µM), for the others: at the highest dose activity, negative = less viability, actives largely listed as cytotoxic; hit rate 1.6% among 360,000; AID 686970, 2013;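 note: NT is the 2HG producing partner of a matched IDH1 knockdown line; 0% = DMSO-treated cells and -100% = media-only wells without cells; nearly all actives have a fitted effect of over 55% in size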
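750 cells/well, RPMI + 5% FBS; 2 h settle, compound pin-transfer, 48 h at 37 degrees C. CellTiter-Glo 10 min RT, luminescence. Normalized to DMSO and media-only wells.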
KB-3-1 tox = qHTS assay for MDR1-selective chemotherapeutics: Primary screen using the parental adenocarcinoma cell KB-3-1; KB-3-1 viability, CellTiter-Glo ATP luminescence, 72 h; Potency, µM (top dose mostly 46.1 µM), most hits filed as cytotoxic; hit rate 1.4% among 400,000; AID 1347075, 2019; note: nearly all actives have a fitted effect of over 60% in size
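Parental KB-3-1 viability, qHTS format: 72 h compound exposure, 37 °C; CellTiter-Glo; media-only wells and DMSO plates as controls; concentration-effect fits on corrected data.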
DT40 TDP1 no CPT = qHTS for Inhibitors of human tyrosyl-DNA phosphodiesterase 1 (TDP1): qHTS in cells in absence of CPT | DT40 Tdp1-/- hTDP1 cells, no CPT, ATP luminescence, 48 h | Potency, µM (doses to about 46.2 µM), inactives show at the top dose activity change, negative = growth inhibition, usual class: inhibitors | hit rate 15% among 420,000 | AID 686978, 2013; note: nearly all actives have a fitted effect of over 55% in size
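Chicken DT40 Tdp1-/- cells stably complemented with human TDP1 were seeded at 400 cells/well with DMSO in place of 20 nM camptothecin. After compound pinning, cells grew at least 48 hr at 37 °C; viability read by CellTiter-Glo luminescence.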
KB-V1 MDR tox = qHTS assay for MDR1-selective chemotherapeutics: Primary screen using the drug-selected MDR subline cells KB-V1; KB-V1 MDR cells viability, CellTiter-Glo, 72 h; Potency, µM (doses to about 46.1 µM), actives largely listed as cytotoxic; hit rate 3.4% among 400,000; AID 1347076, 2019; note: nearly all actives have a fitted effect of over 60% in size
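Following 72 h at 37 degrees C with compound, KB-V1 cell viability was read by CellTiter-Glo luminescence, medium being phenol-red-free DMEM plus 10% FBS; concentration-response parameters came from normalized, curve-fitted qHTS data.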
An asterisk follows results filed as active. Compounds with a hit are over-represented: about 19% of the library has one in this group of screens. Calls come from the whole dose curve; as a rule, active = well fitted curve in the direction sought with a large enough effect; inconclusive = small, poorly fitted or top-dose-only effect, or another doubt; inactive = no such curve, though single readings can be large; an effect the other way counts as inactive or inconclusive. Unless noted, % is set by controls: 0 for no effect and ±100 for the full control effect; potency is the fitted concentration of half-maximal effect.

`CCOC(=O)CC(NC(=O)CCc1c(C)nc2c(c(C)nn2-c2ccc(C)c(C)c2)c1C)c1ccc(C)cc1` (configuration not stated) gave DT40 TDP1 CPT -1%, KB-3-1 tox inactive, DT40 TDP1 no CPT inconclusive and KB-V1 MDR tox inactive.
`O=C(CSCc1ccc(F)cc1)N1CCc2c([nH]c3ccccc23)C1c1ccccc1` (configuration not stated) gave DT40 TDP1 CPT 21µM* and DT40 TDP1 no CPT 15µM*.
Screening CCSc1nc2c(c(=O)[nH]c(=O)n2C)n1CC(O)COc1ccc(Cl)cc1 (configuration not stated) returned DT40 TDP1 CPT inconclusive, KB-3-1 tox inactive, DT40 TDP1 no CPT 9.2µM* and KB-V1 MDR tox inactive.
COc1ccc(-c2nnc(NC(=O)c3ccc(F)cc3)o2)cc1 was read as HT1080 IDH1KD tx inconclusive, DT40 TDP1 CPT 2.9µM*, HT1080-NT tox -7%, KB-3-1 tox inactive, DT40 TDP1 no CPT inconclusive and KB-V1 MDR tox inactive.
CCOC(=O)Cn1c(C2CC(=O)N(c3ccc(C)cc3)C2)nc2ccccc21 (configuration not stated) was read as DT40 TDP1 CPT -4%, KB-3-1 tox inactive, DT40 TDP1 no CPT -25% and KB-V1 MDR tox inactive.
CC(NC(=O)/C(C#N)=C/c1ccc([N+](=O)[O-])o1)c1ccccc1 (configuration not stated) was read as HT1080 IDH1KD tx 6.5µM*, DT40 TDP1 CPT 0.65µM*, HT1080-NT tox -23%, KB-3-1 tox inconclusive, DT40 TDP1 no CPT 0.73µM* and KB-V1 MDR tox inactive.
For COc1ccc(C(=O)c2ccc(Cl)cc2)c(OC)c1OC the results were HT1080 IDH1KD tx 1%, DT40 TDP1 CPT -2%, HT1080-NT tox 0%, KB-3-1 tox inactive, DT40 TDP1 no CPT inconclusive and KB-V1 MDR tox inactive.
CN(C)c1ccnc(Oc2ccc(C(C)(C)C)cc2)c1C#N was read as HT1080 IDH1KD tx inconclusive, DT40 TDP1 CPT inconclusive, HT1080-NT tox inconclusive, KB-3-1 tox inconclusive, DT40 TDP1 no CPT 16µM* and KB-V1 MDR tox inconclusive.
COc1ccccc1CNC(=O)c1cnc(N(C)C)nc1 was read as DT40 TDP1 CPT inconclusive, KB-3-1 tox inactive, DT40 TDP1 no CPT inconclusive and KB-V1 MDR tox inactive.
For CC[C@]12CCCN3CCc4c(n(c5ccccc45)[C@@](O)(C(=O)OC)C1)[C@@H]32 the results were HT1080 IDH1KD tx -7%, DT40 TDP1 CPT -9%, HT1080-NT tox -2%, KB-3-1 tox inactive, DT40 TDP1 no CPT -24% and KB-V1 MDR tox inactive.
`Cc1ccc(NC2=Nc3ccccc3N3C2=Nc2c(c(C)nn2-c2ccccc2)C3c2ccc(O)c(O)c2)cc1` (configuration not stated) gave HT1080 IDH1KD tx inconclusive, DT40 TDP1 CPT inconclusive, HT1080-NT tox 23µM*, KB-3-1 tox inconclusive, DT40 TDP1 no CPT inconclusive and KB-V1 MDR tox inconclusive.
Screening O=C1CC(c2nc3ccccc3n2CCCOc2ccccc2)CN1c1ccc(F)cc1 (configuration not stated) returned DT40 TDP1 CPT 16µM*, KB-3-1 tox inconclusive, DT40 TDP1 no CPT 8.2µM* and KB-V1 MDR tox inactive.
